According to PubChem BioAssay (NCATS):
Records with an inconclusive call do not appear. Active and inactive are the calls of the source. The call rests on the fitted dose curve; in most records, active means well fitted curve in the direction sought with a large enough effect; inconclusive means small, poorly fitted or top-dose-only effect, or another doubt; inactive means no such curve, though single readings can be large; an effect the other way counts as inactive or inconclusive.

Legend:
[1] = Primary redox qHTS assay for identification of artifact compounds. (AID 1845223)
In short: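 Redox-cycling detection via DTT (250 uM final) oxidation coupled to Amplex Red (25 uM)/HRP (250 mU/mL) in HBSS. 15 min preincubation plus 30 min after DTT, room temperature. Ex/Em 525/598 nm; 4-parameter Hill fit against DMSO and 10 uM DA3003.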

[2] = Quantitative High-Throughput drug screen in 47 multiple myeloma cell lines against the NCATS MIPE library collection: FR4_PLB cell viability assay (AID 1918924; further: nearly all actives have a fitted effect of over 35% in size)
In short: (§1)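 We plated 500 myeloma cells per well, pinned in MIPE 4.0 compounds, and incubated for 48 hours at 37C. ATP was then quantified with CellTiter-Glo, with DMSO and media-only wells defining 100% and 0%.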

[3] = Quantitative High-Throughput drug screen in 47 multiple myeloma cell lines against the NCATS MIPE library collection: Delta47_JCRB cell viability assay (AID 1918925; further: nearly all actives have a fitted effect of over 45% in size)
In short: (§2)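 Approved and investigational drugs from MIPE 4.0 were added by pin tool to 500 cells per well. After 48 hours at 37C, ATP-based CellTiter-Glo luminescence indicated remaining viability.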

[4] = Quantitative High-Throughput drug screen in 47 multiple myeloma cell lines against the NCATS MIPE library collection: EJM_DSMZ cell viability assay (AID 1918926; further: nearly all actives have a fitted effect of over 30% in size)
In short: as §2

[5] = Quantitative High-Throughput drug screen in 47 multiple myeloma cell lines against the NCATS MIPE library collection: AMO1_DSMZ cell viability assay (AID 1918927; further: nearly all actives have a fitted effect of over 30% in size)
In short: as §2

[6] = Quantitative High-Throughput drug screen in 47 multiple myeloma cell lines against the NCATS MIPE library collection: ARP1_JJKsccF8 cell viability assay (AID 1918928; further: nearly all actives have a fitted effect of over 40% in size)
In short: (§3)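 CellTiter-Glo luminescence after 48 h exposure gives viability, scaled between DMSO-only (100%) and media-only (0%) controls. Library compounds are pinned onto 500 myeloma cells per well, incubated at 37C with 5% CO2.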

[7] = Quantitative High-Throughput drug screen in 47 multiple myeloma cell lines against the NCATS MIPE library collection: ARD_JJKsccE7 cell viability assay (AID 1918929)
In short: as §2

[8] = Quantitative High-Throughput drug screen in 47 multiple myeloma cell lines against the NCATS MIPE library collection: Karpas620_DSMZ cell viability assay (AID 1918959); further: nearly all actives have a fitted effect of over 30% in size
In short: as §1

[9] = Quantitative High-Throughput drug screen in 47 multiple myeloma cell lines against the NCATS MIPE library collection: KMM1_JCRB cell viability assay (AID 1918960); further: nearly all actives have a fitted effect of over 30% in size
In short: as §3

[10] = Quantitative High-Throughput drug screen in 47 multiple myeloma cell lines against the NCATS MIPE library collection: Karpas417_ECACC cell viability assay (AID 1918961); settings: Karpas417 myeloma viability, CellTiter-Glo ATP luminescence, 48 h; viability (% of DMSO): at 45.8 µM (top of the series)
In short: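 Viability readout: CellTiter-Glo luminescence following 5 min room-temperature incubation with reagent. Prior exposure: 48 h, 37C, humidified 5% CO2, 500 cells per well.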

Measured: Potency
Potency means the concentration at half of the fitted maximal effect.

C=CC(=O)Nc1ccc2ncnc(Nc3ccc(OCc4cccc(F)c4)c(Cl)c3)c2c1
inactive: [1]
active: [2] 6.62 µM | [3] 0.187 µM | [4] 5.26 µM | [5] 0.0209 µM | [6] 0.296 µM | [7] 0.0418 µM | [8] 0.0418 µM | [9] 0.148 µM

CN(C)CC(=O)N1CCC(c2ccc(NC(=O)c3ncc(C#N)[nH]3)c(C3=CCCCC3)c2)CC1
active: [3] 18.7 µM | [4] 18.7 µM | [5] 7.43 µM | [7] 3.32 µM
not listed: [10]
inactive: all other assays above

C[C@@H](Cc1cc2c(c(C(N)=O)c1)N(CCCO)CC2)NCCOc1ccccc1OCC(F)(F)F
active: [3] 11.8 µM
inactive: [1] | [2] | [4] | [5] | [6]

CS(=O)(=O)N1CCc2c(-c3cnc(N)nc3)nc(N3CCOCC3)nc21
inactive: [1]
active: [2] 0.59 µM | [3] 0.148 µM | [4] 2.09 µM | [6] 0.0418 µM

CC(C)n1cnc2c(NCCc3ccc(O)cc3)nc(-c3csc4ccccc34)nc21
inactive: [1]
active: [2] 20.9 µM | [4] 5.9 µM | [6] 14.8 µM

Oc1ccc([C@@H]2Oc3ccc(O)cc3[C@@H]3CCC[C@@H]32)cc1
active: [6] 23.5 µM
inactive: [1] | [5] | [7] | [8] | [9]

O=C(Nc1cc2cc[nH]c2cn1)c1ccccc1
active: [2] 14.8 µM | [3] 9.35 µM | [4] 8.33 µM | [5] 10.5 µM | [7] 10.5 µM | [8] 4.69 µM
inactive: [1]

CCC[C@H]1C[C@H](C(=O)N[C@@H]([C@@H]2O[C@@H](SC)[C@@H](O)[C@@H](O)[C@@H]2O)[C@H](C)Cl)N(C)C1
active: [10] 0.0093 µM
not listed: [3] | [7]
inactive: all other assays above

Cn1cnc2c(F)c(Nc3ccc(Br)cc3F)c(C(=O)NOCCO)cc21
active: [5] 1.05 µM | [7] 0.0033 µM | [8] 0.0833 µM
not listed: [9] | [10]
inactive: all other assays above

Nc1ccn(C2CO[C@H](CO)O2)c(=O)n1 (some centres undefined)
not listed: [3] | [6] | [10]
inactive: all other assays above

COc1cc(CCc2cc(NC(=O)c3ccc(N4C[C@@H](C)N[C@@H](C)C4)cc3)n[nH]2)cc(OC)c1
active: [2] 18.7 µM | [3] 14.8 µM | [4] 18.7 µM | [5] 18.7 µM | [6] 18.7 µM | [7] 16.6 µM | [8] 20.9 µM | [9] 18.7 µM | [10] 2.35 µM
inactive: [1]

Cc1ncc(-c2ccnc(Nc3ccc(S(C)(=O)=O)cc3)n2)n1C(C)C
inactive: [1]
active: [2] 2.64 µM | [3] 2.35 µM | [4] 2.96 µM | [6] 2.96 µM | [8] 3.72 µM

COc1ccc(S(=O)(=O)Nc2cccnc2Nc2ccc(O)cc2)cc1
active: [2] 0.0264 µM | [3] 0.0264 µM | [4] 0.296 µM | [6] 0.059 µM
inactive: [1]

Cc1ccccc1C(=O)Nc1ccc(C(=O)N2CCCC(O)c3cc(Cl)ccc32)c(C)c1 (centres undefined)
active: [4] 20.9 µM
inactive: [1] | [2] | [6] | [8]

Cn1cc(-c2ccc3ncc(Cc4ccc5ncccc5c4)n3n2)cn1
active: [5] 14.8 µM
not listed: [3] | [9] | [10]
inactive: all other assays above

FC(F)(F)c1ccc(Nc2nc3ccc(Oc4ccnc(-c5ncc(C(F)(F)F)[nH]5)c4)cc3[nH]2)cc1
inactive: [1]
active: [2] 18.7 µM | [3] 23.5 µM | [5] 16.6 µM | [6] 20.9 µM | [8] 26.4 µM | [9] 18.7 µM

CCN(CC)Cc1ccc2cc(COC(=O)Nc3ccc(C(=O)NO)cc3)ccc2c1
inactive: [1]
active: [2] 0.372 µM | [3] 0.526 µM | [4] 1.05 µM | [5] 0.743 µM | [6] 0.59 µM | [7] 0.662 µM | [8] 0.833 µM | [9] 0.469 µM | [10] 0.526 µM

Nc1ccc(C(=O)Nc2cccc(-c3nc(N4CCOCC4)c4oc5ncccc5c4n3)c2)cn1
inactive: [1]
active: [2] 18.7 µM | [3] 0.935 µM | [4] 16.6 µM | [5] 6.62 µM | [6] 6.62 µM | [7] 1.66 µM | [8] 6.62 µM | [10] 0.526 µM

O=C(Nc1ccc(Oc2ccnc3[nH]ccc23)c(F)c1)c1cccn(-c2ccc(F)cc2)c1=O
inactive: [1] | [5] | [6] | [8]
active: [9] 2.64 µM | [10] 0.0047 µM

CCOC(=O)[C@@H](N)Cc1ccc(-c2cc(O[C@H](c3ccc(Cl)cc3-n3ccc(C)n3)C(F)(F)F)nc(N)n2)cc1
active: [2] 23.5 µM | [3] 23.5 µM | [4] 18.7 µM | [5] 9.35 µM | [6] 14.8 µM | [7] 9.35 µM | [8] 9.35 µM | [9] 11.8 µM | [10] 9.35 µM
inactive: [1]

O=C(O)c1ccc(Nc2ncc3c(n2)-c2ccc(Cl)cc2C(c2c(F)cccc2F)=NC3)cc1
active: [3] 0.935 µM | [4] 23.5 µM | [5] 0.187 µM | [6] 0.0105 µM
inactive: [1] | [2]

CCOc1cc2c(c(F)c1OCC)C(=N)N(CC(=O)c1cc(N3CCOCC3)c(OC)c(C(C)(C)C)c1)C2
inactive: [1] | [10]
active: [2] 23.5 µM | [3] 14.8 µM | [4] 20.9 µM | [6] 18.7 µM

OCCNC1CCCc2c1[nH]c1ccc(-c3ccccc3)cc21 (centres undefined)
active: [2] 18.7 µM | [7] 26.4 µM | [8] 23.5 µM | [9] 18.7 µM | [10] 10.5 µM
inactive: [1]

C[N+]1(C)[C@@H]2C[C@@H](OC(=O)C(O)(c3cccs3)c3cccs3)C[C@H]1[C@@H]1O[C@@H]12
not listed: [6] | [10]
inactive: all other assays above

Cc1cnc(Nc2ccc(CN3CCOCC3)cc2)nc1Nc1cccc(S(=O)(=O)NC(C)(C)C)c1
active: [2] 2.64 µM | [4] 5.9 µM | [6] 3.32 µM
inactive: [1]

c1cc(N[C@@H]2CCNC2)nc(-c2cnc3ccc(-c4cn[nH]c4)cn23)c1
inactive: [1]
active: [2] 11.8 µM | [3] 9.35 µM | [4] 13.2 µM | [7] 26.4 µM | [8] 10.5 µM | [9] 8.33 µM | [10] 4.69 µM

N[C@H]1CN(c2c(F)cc3c(=O)c(C(=O)O)cn(C4C[C@@H]4F)c3c2Cl)CC12CC2 (some centres undefined)
not listed: [9] | [10]
inactive: all other assays above

CN1CCc2c(c3ccccc3n2Cc2ccc(C(=O)NO)cc2)C1
inactive: [1]
active: [2] 18.7 µM | [3] 18.7 µM | [4] 18.7 µM | [6] 18.7 µM | [10] 20.9 µM

CCCCOc1ccc(C(=O)Nc2ccc(F)cc2F)cc1
not listed: [2] | [5] | [10]
inactive: all other assays above

N#Cc1c(C2CCNCC2)cc(-c2c(O)cccc2OCC2CC2)nc1N
inactive: [1]
active: [2] 23.5 µM | [3] 16.6 µM | [4] 18.7 µM | [7] 3.72 µM | [8] 9.35 µM

C[C@H]1[C@@H](OC(=O)CCC(=O)O)O[C@@H]2O[C@@]3(C)CC[C@@H]4[C@H](C)CC[C@@H]1[C@@]24OO3
active: [2] 11.8 µM | [3] 5.26 µM | [4] 14.8 µM | [5] 0.833 µM | [6] 2.35 µM | [8] 0.166 µM
inactive: [1]

CC(C)(N)c1ccc(-c2nc3ccccc3nc2-c2ccccc2)cc1
active: [3] 5.9 µM | [4] 23.5 µM | [5] 14.8 µM | [7] 14.8 µM | [8] 10.5 µM | [9] 18.7 µM
inactive: [1]

CCc1nc(-c2cccc(C)c2)c(-c2ccnc(NC(=O)c3ccccc3)c2)s1
active: [2] 18.7 µM | [4] 16.6 µM | [5] 18.7 µM | [6] 11.8 µM | [7] 20.9 µM | [8] 3.32 µM
inactive: [1]

Oc1cc(-c2nc(-c3ccccc3)[nH]c2-c2ccncc2)ccc1Cl
inactive: [1]
active: [3] 4.69 µM | [4] 18.7 µM | [5] 5.26 µM | [6] 14.8 µM | [7] 5.9 µM | [8] 5.9 µM | [9] 1.87 µM

Cc1coc2c1C(=O)C(=O)c1c-2ccc2c(C)cccc12
active: [1] 1.06 µM | [2] 20.9 µM | [4] 16.6 µM | [8] 6.62 µM
inactive: [7] | [9]
